This passage reports growth results from PubChem BioAssay (NCI).

Compounds without any hit were thinned out: in the full panel of roughly 83,000, 20% have a hit.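 Treatment: one concentration, 48 hours, 96-well format. Scoring: percent growth, with anything below 10 considered active.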 A number with no mark means an inactive call. The source made the active and inactive calls.

This test relates to MDA-MB-468 breast. Put plainly: NCI-60 one-dose screen, 48 h (100 = growth as untreated, 0 = no growth, -100 = all killed). As to conditions: 10 µM unless noted.
For the compound `Cn1cc(-c2nc(-c3c[nH]c4ccncc34)cs2)c2cc(Br)ccc21`, the growth was -71.8% (active).

Take `COC(=O)c1cccnc1`: the growth was 97.7%. For the compound `Cn1ccnc1C(=O)/C=C/c1ccc(CNC(=O)c2ccc(Cl)cc2)cc1`, the growth was -14.5% (active). To `O=c1cc(-c2ccccc2)[nH]c2c1CCCC2` belongs 39.9%; to `COc1cc(C2C=C(C)N=C3SC(C)=NN32)cc(OC)c1OC` (configuration not stated), 106%. `Cc1cc(C(C)(C)CC(C)(C)C)ccc1OCCOCC[N+](C)(C)Cc1ccccc1`: the growth was -82.5% (active). To `COc1cc(/C=C/C(=O)N2CCN(C(=O)c3cc(OC)c(OC)c(OC)c3)CC2)ccc1OCCCOc1cc2c(cc1OC)C(=O)N1CCC[C@H]1C=N2` belongs -34.6% (active); to `CCCCCCCCCCCCCCCCCBr`, 99.8%; to `CC(C)c1ncc(CO)n1Cc1c(Cl)cccc1Cl`, 97.5%. Turning to `OCc1ccccn1`, the growth was 99.9%.

As to `NC(CSC(c1ccccc1)(c1ccccc1)c1ccccc1)C(=O)NCC(=O)O` (configuration not stated), the growth was 55%. To `CC/C(=C\c1ccc(N(C)C)cc1)c1ccncc1` belongs -12.7% (active); to `O=C1/C(=C/c2ccccc2O)N=C2SCCCN12`, 99.2%; to `O=C(N/N=C/c1cccc(O)c1O)c1ccccc1`, -12.6% (active). Regarding `COc1ccc(-c2nn(-c3ccccc3)cc2/C=C/C(=O)c2ccc(NC(=O)CCCCCCC(=O)NO)cc2)cc1`, the growth is 92.8%.

On to `Clc1ccc2c(N/N=C/c3c[nH]c4ccccc34)ccnc2c1`, for which the growth is -75.9% (active). The same measure for `O=C(Nc1ccncc1)C(=O)c1cn(S(=O)(=O)c2cc(Cl)cc(Cl)c2)c2ccccc12`: 41.6%.
